# High-throughput results from PubChem.
# TDP1 cell noCPT: qHTS for Inhibitors of human tyrosyl-DNA phosphodiesterase 1 (TDP1): qHTS in cells in absence of CPT. Potency, µM (top dose mostly 46.2 µM), for inactives: at the highest dose activity change, negative = growth inhibition, hits mostly inhibitors. DT40 Tdp1-/- hTDP1 cells, no CPT, ATP luminescence, 48 h. hit rate 15% among 420,000; also: potency is read from the fitted curve at half-maximal effect; nearly all actives have a fitted effect of over 55% in size
#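 Seeded 400 DT40-hTDP1 cells/well (vehicle DMSO, no 20 nM CPT); pinned compounds; ≥48 hr at 37 °C; CellTiter-Glo luminescence as viability measure.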
# IL1B secr inh: qHTS for Inhibitors of Inflammasome Signaling: IL-1-beta AlphaLISA Primary Screen | THP-1 LPS/ATP IL-1B secretion, AlphaLISA, 16 h; hits give low values | activity change, % at 57.5 µM | hit rate 4.7% among 360,000; in the data active = activity change below about -50%; inconclusive = mostly about -30% to -49%
#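 THP-1 cells pretreated 1 hr with compounds (up to 57.5 uM final), then stimulated with LPS (250 ng/mL final) plus ATP (1.25 mM final); secreted IL-1B measured by AlphaLISA after 16 hr, decreased signal indicating inhibition.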
# Six1-Eya2 blk: qHTS Assay for Inhibitors of the Six1/Eya2 Interaction; Homeobox protein SIX1 (Homo sapiens) + Protein phosphatase EYA2 (Homo sapiens), …; AlphaScreen GST-Six1/His-Eya2 binding, biochemical; hits give low values; activity change, % (concentration not given with the values); hit rate 0.56% among 360,000; in the data active = activity change below about -65%; inconclusive = mostly about -30% to -63%
#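 AlphaScreen with GST-Six1 and His-Eya2 (5X mix: 250 nM and 500 nM), glutathione donor and nickel acceptor beads; buffer 50 mM Tris pH 8.0, 300 mM NaCl, 1 mM TCEP; 1 h at 37 C in the dark.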
# CtBP-E1A inh: qHTS Assay for Inhibitors of the CtBP/E1A Interaction | AlphaScreen GST-E1A/His-CtBP binding, 1536-well; hits give low values | hit rate 0.49% among 340,000 | CtBP / adenovirus E1A interaction (AlphaScreen) | AID 651724, 2012 | activity change, % (no concentration beside the values); in the data active = activity change below about -65%; inconclusive = mostly about -30% to -63%
#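 In 5 uL wells, 23 nL compound meets equimolar GST-E1A and His-CtBP (5X stock 125 nM each) for 2 h, 37 °C. Beads (5X, 50 ug/mL) then 1 h, 37 °C, dark.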
# TDP1 inh: qHTS Assay for Inhibitors of Tyrosyl-DNA Phosphodiesterase (TDP1); hit rate 0.28% among 350,000; Tyrosyl-DNA phosphodiesterase 1 (Homo sapiens), Q9NUW8; Potency, µM (doses to about 130 µM), inactives show at the top dose activity change, negative = inhibition, most hits filed as inhibitors; recombinant TDP1, AlphaScreen DNA substrate cleavage; also: potency is read from the fitted curve at half-maximal effect; nearly all actives have a fitted effect of over 40% in size
# Target sequence (Q9NUW8 whole entry, looked up): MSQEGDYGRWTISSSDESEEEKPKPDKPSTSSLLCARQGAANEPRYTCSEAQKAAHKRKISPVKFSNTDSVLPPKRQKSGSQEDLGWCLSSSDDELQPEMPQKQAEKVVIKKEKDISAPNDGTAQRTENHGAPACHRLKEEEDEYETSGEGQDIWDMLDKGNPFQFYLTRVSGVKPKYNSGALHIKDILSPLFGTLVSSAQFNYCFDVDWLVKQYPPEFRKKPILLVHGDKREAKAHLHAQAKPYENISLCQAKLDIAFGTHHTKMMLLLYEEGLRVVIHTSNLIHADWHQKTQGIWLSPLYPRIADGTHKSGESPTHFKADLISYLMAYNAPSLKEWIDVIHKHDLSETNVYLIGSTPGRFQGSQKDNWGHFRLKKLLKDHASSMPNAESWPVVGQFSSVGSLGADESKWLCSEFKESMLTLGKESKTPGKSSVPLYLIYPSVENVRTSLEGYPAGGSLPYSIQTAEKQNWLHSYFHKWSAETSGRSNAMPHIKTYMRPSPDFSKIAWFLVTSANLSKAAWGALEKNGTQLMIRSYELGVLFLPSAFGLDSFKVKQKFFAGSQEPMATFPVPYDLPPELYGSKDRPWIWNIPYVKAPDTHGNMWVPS
#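 Enzyme-compound mixtures sat 15 min at room temperature, followed by a 5 min reaction with 15 nM final substrate and 10 min with AlphaScreen beads. Recombinant human Tdp1 was used at 1 nM final.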
# DT40 TDP1 CPT: qHTS for Inhibitors of human tyrosyl-DNA phosphodiesterase 1 (TDP1): qHTS in cells in presence of CPT. Potency, µM (titrated, usually from 46.2 µM), for the others: at the highest dose activity change, negative = growth inhibition, usual class: inhibitors. AID 686979, 2013. chicken DT40 Tdp1-/-;hTDP1 cells + 20 nM CPT, ATP luminescence, 48 h. hit rate 12% among 420,000; also: potency is read from the fitted curve at half-maximal effect; nearly all actives have a fitted effect of over 55% in size
#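 Cell growth measured by CellTiter-Glo luminescence after a minimum 48 h, 37 C compound exposure with 20 nM CPT in Tdp1-knockout DT40 cells stably expressing hTDP1, seeded 400/well; qHTS titration format.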
# * hit, by the source's call; ? = inconclusive; / = no result shown. Most compounds without a hit are left out; they make up all but 18% or so of the library. Unless noted, calls follow the shape of the dose curve; as a rule, active = well fitted curve in the direction sought with a large enough effect; inconclusive = small, poorly fitted or top-dose-only effect, or another doubt; inactive = no such curve, though single readings can be large; an effect the other way counts as inactive or inconclusive. % is scaled to controls: 0 for no effect and ±100 for the full control effect.
SMILES,TDP1 cell noCPT,IL1B secr inh,Six1-Eya2 blk,CtBP-E1A inh,TDP1 inh,DT40 TDP1 CPT
CSc1ccc(C2=CC(=O)C[C@H](c3ccc(Cl)cc3)C2)cc1,?,2,5,/,1%,?
Cn1c(=O)c2[nH]c(CNCc3ccccc3Cl)nc2n(C)c1=O,3.3µM*,-1,-18,-18,14%,3.7µM*
O=C(COc1ccc(C(=O)c2ccccc2)cc1)NCc1ccc(F)cc1,1µM*,-3,6,4,3%,0.92µM*
C/C(=N\OCC(=O)N/N=C/c1ccccc1O)c1cccs1,4.6µM*,247,?,-67*,2%,4.1µM*
CCCC(c1nnnn1C(C)(C)CC)N(CCCO)Cc1cc2cc(C)cc(C)c2[nH]c1=O (centres undefined),?,-12,0,5,3%,?
COc1ccc(OC)c(NC(=O)CSc2n[nH]c(-c3ccccc3Cl)n2)c1,?,/,/,/,11%,10µM*
COc1cc(-c2noc(-c3cccc(Cl)c3)n2)cc(OC)c1OC,0%,-20,9,5,11%,0%
Cc1cc(Cl)ccc1OCCCC(=O)N1CCN(C(=O)c2ccco2)CC1,21µM*,-1,-1,0,3%,?
O=C(Nc1ccccc1)c1ccc(Nc2c([N+](=O)[O-])cc([N+](=O)[O-])c3ccccc23)cc1,10µM*,7,5,-8,5%,7.3µM*
COc1ccc(C2C(=O)N(C3CCCCCC3)CC(=O)N2Cc2ccc(C)cc2)cc1 (centres undefined),26µM*,/,/,/,5%,23µM*
S=C(NC1CCCCC1)N1CCn2cccc2C1c1cccnc1 (centres undefined),?,-26,0,-12,5%,?
CC(C)[C@H](NC(=O)OC(C)(C)C)c1cc(C(=O)N2CCOCC2)c(N)s1,?,17,3,-1,/,-30%
Cc1ccccc1OCC(=O)Nc1ccc2nc(SCC(=O)N3CCc4ccccc43)sc2c1,-1%,/,/,/,-4%,-5%
COc1cccc(NC(C)(C)c2nnnn2-c2c(C)cccc2C)c1,?,/,-1,3,0%,8%
CN1CCN(c2ccc3c(c2)C2CC3CCN2C(=O)OCc2ccccc2)CC1 (centres undefined),?,-17,-28,-21,/,?
COc1ccc(-n2c(SCC(=O)NCc3ccccc3)nc3c([nH]c4ccccc43)c2=O)cc1,?,/,/,/,1%,18µM*
CCCCOC(=O)c1ccc(NC(=O)C(=O)CC(=O)c2ccc(OC)cc2)cc1,16µM*,-4,-1,2,/,16µM*
COC(=O)CN1C(=O)CSc2ccc(S(=O)(=O)Nc3cccc(C)c3C)cc21,?,/,/,/,6%,?
O=C(Cc1ccc(-n2cccc2)cc1)NCc1cccs1,1µM*,34,7,2,-1%,0.82µM*
Cc1ccc(CN2CCC[C@]3(N[C@H](c4ccccc4)[C@@H]4C(=O)N(Cc5ccccc5)C(=O)[C@@H]43)C2=O)cc1,16µM*,-16,18,4,/,26µM*
COc1ccc(C2CC3(CC(C)(C)NC(=S)N3)Oc3cc(O)cc(C)c32)cc1OC (centres undefined),?,-6,4,-3,3%,?
COC(=O)c1cnc(SCc2ccc(C)cc2)n1C,?,-5,5,/,-1%,7%
Cc1ccc(-n2nnnc2SCC(=O)c2cc(C)n(-c3cc(C)on3)c2C)cc1,15µM*,12,-6,9,-2%,12µM*
Cc1ccccc1CN(c1ccc(C(=O)NCc2cccnc2)cc1)S(C)(=O)=O,-13%,0,-4,1,0%,-3%
CCN1C[C@@H]2[C@@H]3C(=O)N(Cc4ccccc4)C(=O)[C@@H]3[C@](C)(C1=O)N2C(=O)c1ccc(C)cc1,12%,18,0,2,/,2%
SMILES,TDP1 cell noCPT,IL1B secr inh,Six1-Eya2 blk,CtBP-E1A inh,TDP1 inh,DT40 TDP1 CPT
Cc1ccc(C(=O)NNC(=S)NC(=O)COc2ccccc2)cc1,6.5µM*,33,-11,-11,4%,15µM*
COC(=O)CCCC(=O)N1CCCC(C(=O)c2ccccc2SC)C1 (centres undefined),21%,7,6,-3,/,-3%
Cc1c(CCOC(=O)c2ccccc2)sc[n+]1Cc1ccccc1,23µM*,3,4,12,10%,16µM*
CC(C)S(=O)(=O)N1CCN(c2ccnc3cc(Cl)ccc23)CC1,?,/,5,4,-8%,?
COc1ccc(Cn2c(O)c(C=Nc3ccc(C)cc3)c3ccccc3c2=O)cc1,-21%,-13,5,8,8%,-3%
COc1ccc(CNC(=O)c2ccc3c(c2)CCN3S(=O)(=O)c2ccc(C)cc2)cc1,13µM*,/,/,/,5%,10µM*
O=C(Nc1ccccc1)Nc1ccc2nnsc2c1,16µM*,-95*,-12,5,-1%,21µM*
O=C1Nc2ccccc2Oc2cc(Oc3cccc(Cl)c3)ccc21,/,/,/,/,7%,/
CSc1ccccc1OCc1cc(C(=O)N2CCc3c(Cl)cccc3C2)no1,?,?,-6,5,2%,23µM*
COc1ccc(-c2cc(C(=O)N3CCN(c4ccccc4O)CC3)c3ccccc3n2)cc1OC,18µM*,?,-13,-3,4%,?
CCc1ccc(NC(=O)C2CCCN(S(=O)(=O)c3c(C)noc3/C=C/N(C)C)C2)cc1 (centres undefined),?,/,/,/,-1%,?
O=C(CN1C(=O)/C(=C/c2ccco2)SC1=S)Nc1ccc(C(=O)O)c(O)c1,-18%,11,-65*,/,/,-11%
COc1ccc(CCNC(=O)Cc2ccc([N+](=O)[O-])cc2)cc1OC,2%,19,25,5,-3%,5%
